# Several values for one entry are separate records, joined by “and”; a condition that tells them apart may be missing. Equal entries are not always repeated. Results filed as inconclusive are left out. Where a call stands in place of a potency, no number is given. More than one record can exist for a structure, and the calls need not agree. Activity calls are given as the source filed them. Unless noted, the call rests on the fitted dose curve; in most records, active means well fitted curve in the direction sought with a large enough effect in the repeat runs; inconclusive means weak or mixed curves; inactive means no such curve, though single readings can be large; an effect the other way counts as inactive or inconclusive.
# Assays:
# [1] = target: Thyrotropin receptor (Homo sapiens) (UniProt P16473); assay: qHTS assay to identify small molecule agonists of the thyroid stimulating hormone receptor (TSHR) signaling pathway (AID 1224843; calls by dose curve; further: nearly all actives have a fitted effect of over 45% in size; further: potency means the concentration at half of the fitted maximal effect)
# Sequence of Thyrotropin receptor (Homo sapiens) (P16473 whole entry, looked up): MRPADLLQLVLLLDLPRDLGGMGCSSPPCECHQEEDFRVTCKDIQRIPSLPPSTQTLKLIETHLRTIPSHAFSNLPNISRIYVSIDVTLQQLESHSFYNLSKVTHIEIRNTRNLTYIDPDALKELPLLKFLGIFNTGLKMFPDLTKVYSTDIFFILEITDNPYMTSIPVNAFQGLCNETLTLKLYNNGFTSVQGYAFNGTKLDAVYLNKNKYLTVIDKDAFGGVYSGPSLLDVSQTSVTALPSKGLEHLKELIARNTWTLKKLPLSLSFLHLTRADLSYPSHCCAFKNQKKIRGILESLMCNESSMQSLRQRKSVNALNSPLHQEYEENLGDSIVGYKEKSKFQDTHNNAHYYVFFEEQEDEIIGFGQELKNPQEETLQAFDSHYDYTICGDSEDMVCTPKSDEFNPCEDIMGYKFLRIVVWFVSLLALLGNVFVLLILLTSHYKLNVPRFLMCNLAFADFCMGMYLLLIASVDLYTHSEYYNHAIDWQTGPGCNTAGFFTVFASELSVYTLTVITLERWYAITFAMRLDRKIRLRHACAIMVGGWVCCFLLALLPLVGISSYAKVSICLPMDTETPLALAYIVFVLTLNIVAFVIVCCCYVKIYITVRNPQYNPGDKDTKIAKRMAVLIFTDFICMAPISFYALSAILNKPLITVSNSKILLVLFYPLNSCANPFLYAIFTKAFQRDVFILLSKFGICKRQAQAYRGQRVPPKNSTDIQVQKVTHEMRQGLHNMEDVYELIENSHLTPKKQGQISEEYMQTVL
# Summary of the method: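 Steps: seed 800 TSHR-HEK293 cells per well; add test compound and hold 30 min at ambient temperature; dispense cAMP-d2 then anti-cAMP cryptate; incubate 1 h at ambient; measure fluorescence intensity.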
# [2] = qHTS assay to identify small molecule agonists of the hypoxia (HIF-1) signaling pathway - cell viability counter screen (AID 1224844; calls by dose curve; further: nearly all actives have a fitted effect of over 50% in size)
# Summary of the method: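 Cells (HRE-bla ME-180, 2,000 per well) sat 5 hrs at 37C, got compound for 17 hrs, were read for CCF4-AM FRET, and were finally lysed with CellTiter-Glo for a 30 min room-temperature luminescence read.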
# [3] = qHTS assay to identify small molecule agonists of H2AX (AID 1224845; active means well fitted activation curve with a large enough effect in the signal ratio in the repeat runs, not every such curve was filed as active; the % refers to the signal ratio)
# Summary of the method: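 Wild-type CHO-K1 cells, plated overnight, exposed 3hr at 37C to 15 concentrations (0.76% DMSO final). Lysed, then HTRF anti-pH2AX (S139) cryptate and anti-H2AX-d2 antibodies, 24 hr room temperature; 665/620 nm emission read.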
# [4] = qHTS assay to identify small molecule agonists of the hypoxia (HIF-1) signaling pathway (AID 1224846; active means well fitted activation curve with a large enough effect in the signal ratio in the repeat runs, not every such curve was filed as active; the % refers to the signal ratio)
# Summary of the method: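 A low-serum medium (0.5% dialyzed FBS) holding 2,000 HRE-bla ME-180 cells per well is preincubated for 5 hrs, dosed with compounds by pintool, and kept a further 17 hrs at 37C, 5% CO2 before CCF4-AM FRET detection of beta-lactamase.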
# [5] = qHTS assay to identify small molecule agonists of H2AX - cell viability counter screen (AID 1224847; calls by dose curve; further: top concentration of the series differs between compounds; nearly all actives have a fitted effect of over 30% in size)
# Summary of the method: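 Counter-screen for viability: CellTiter-Glo ATP luminescence read after 3 h compound treatment (15-point titration, 0.76% DMSO final) of CHO-K1 cells at 37C, with 30 min room-temperature reagent incubation.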
# [6] = qHTS assay to identify small molecule antagonists of the estrogen related receptor (ERR) signaling pathway from Tox21 library (AID 1224848); further: nearly all actives have a fitted effect of over 50% in size; further: potency means the concentration at half of the fitted maximal effect
# Summary of the method: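 Luminescent reporter read-out (ONE-Glo) from NTP's ERR cell line after 18 h treatment at 37 C with DMSO-dissolved Tox21 compounds; cells pre-plated 6 h beforehand at 2,000 per well.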
# [7] = qHTS assay to identify small molecule agonists of the estrogen related receptor (ERR) signaling pathway from Tox21 library (AID 1224849; calls by dose curve; further: nearly all actives have a fitted effect of over 15% in size); settings: ERR reporter cell line, ONE-Glo luciferase, 18 h
# Summary of the method: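 Screening used an NTP-provided ERR luciferase cell line. Compounds in DMSO were added 6 h after seeding and left 18 h at 37 C before a 30 min ONE-Glo step and luminescence reading.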
# [8] = qHTS RealTime-Glo MT Cell Viability Assay in HepG2 cells - 24 hour (AID 1224867); further: nearly all actives have a fitted effect of over 50% in size
# Summary of the method: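 Luminescence read-out: viable HepG2 cells reduce a prosubstrate to a NanoLuc substrate, giving a signal proportional to live cell number. Reads taken at 0, 8, 16, 24, 32 and 40 h of compound exposure at 37 C.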
# [9] = qHTS RealTime-Glo MT Cell Viability Assay in HEK293 cells - 32 hour (AID 1224868); further: top concentration of the series differs between compounds; nearly all actives have a fitted effect of over 50% in size
# Summary of the method: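 Nonlytic real-time viability readout: viable cells convert prosubstrate to NanoLuc substrate, giving luminescence proportional to live cell number. HEK293, 600 cells/well, compound added after 5 h, continuous culture at 37 C.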
# [10] = A CellTox Green Cytotoxicity Assay to monitor cytotoxicity in HEK293 cells - 0 hour (AID 1224869); further: nearly all actives have a fitted effect of over 50% in size
# Summary of the method: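 Fluorescence intensity, read at 0, 8, 16, 24, 32 and 40 h of compound treatment, reflected dye binding to DNA of dead HEK293 cells; compounds (23 nL, DMSO) were added 5 h after plating cells with reagent.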
Structure (SMILES),Potency [1],Potency [2],Potency [3],outcome [4],Potency [5],Potency [6],"activity change, positive = activation ([7]; at 92.4 µM (top of the series))",outcome [8],Potency [9],Potency [10],"activity change, positive = activation ([7]; at 42.5 µM (top of the series))"
COc1nc(NC(C)C)nc(NC(C)C)n1,inactive,inactive,inactive,inactive,inactive,inactive,1.12% (inactive) and 6.24% (inactive),inactive,inactive,inactive,–
CN(C)C(=O)Cl,inactive,inactive,inactive,inactive,–,inactive,5.68% (inactive) and 6.16% (inactive),inactive,inactive,inactive,–
O=C(O)COc1ccccc1,inactive,inactive,–,inactive,inactive,–,–,inactive,inactive,inactive,–
CCOP(=S)(OCC)Oc1ccc([N+](=O)[O-])cc1,inactive,inactive,inactive,inactive,inactive,–,–,inactive,inactive,inactive,–
ClCCOCCCl,inactive,inactive,–,inactive,inactive,–,–,inactive,inactive,inactive,–
C=C(C)C(=O)OCC(CC)CCCC (configuration not stated),inactive,inactive,–,inactive,inactive,24.8 µM (active) and inactive,-78.2% (inactive) and 4.6% (inactive),inactive,inactive,inactive,–
Nc1ccc(N)cc1,inactive,inactive,inactive,inactive,inactive,–,–,inactive,inactive,inactive,–
CC(C)CCCCCCOC(=O)c1ccccc1C(=O)OCCCCCCC(C)C,inactive,inactive,inactive,inactive,inactive,–,–,inactive,inactive,inactive,–
CCOC(=O)CC(SP(=O)(OC)OC)C(=O)OCC (configuration not stated),inactive,inactive,–,inactive,inactive,–,–,inactive,inactive,inactive,–
c1ccc2c(c1)CCCC2,inactive,inactive,inactive,inactive,inactive,–,–,inactive,inactive,inactive,–
CN1C(=O)CCS(=O)(=O)C1c1ccc(Cl)cc1 (configuration not stated),inactive,inactive,inactive,–,–,–,–,inactive,inactive,inactive,–
O=C/C=C/c1ccccc1,inactive,inactive,inactive,inactive,inactive,–,–,inactive,inactive,inactive,–
CCNc1nc(Cl)nc(NC(C)C)n1,inactive,inactive,–,inactive,inactive,inactive,-5.74% (inactive) and -1.44% (inactive),inactive,inactive,inactive,–
Cc1ccc(N)cc1,inactive,inactive,inactive,inactive,–,inactive,14.9% (active) and 11.9% (inactive),inactive,inactive,inactive,–
CNC(=O)Oc1cccc2ccccc12,inactive,inactive,–,inactive,inactive,–,–,inactive,inactive,inactive,–
Nc1cc(Cl)cc(Cl)c1,inactive,inactive,inactive,inactive,inactive,–,–,inactive,inactive,inactive,–
Cc1ccc(O)c(C)c1,inactive,inactive,inactive,inactive,–,inactive,-0.712% (inactive) and 11.3% (inactive),inactive,inactive,inactive,–
CNCC(O)c1ccc(O)cc1 (configuration not stated),inactive,inactive,–,inactive,–,inactive,2.21% (inactive),inactive,inactive,inactive,12.7% (inactive)
Cc1cc(O)ccc1Cl,inactive,inactive,–,inactive,inactive,inactive,0.807% (inactive) and 6.83% (inactive),inactive,inactive,inactive,6.83% (inactive)
Cc1ccccc1N,1.08 µM (active) and inactive,inactive,inactive,inactive,inactive,–,–,inactive,inactive,inactive,–
Oc1c(Br)cc(Br)cc1Br,inactive,inactive,–,inactive,inactive,–,–,inactive,inactive,inactive,–
OCCCCO,inactive,inactive,inactive,inactive,–,inactive,2.81% (inactive) and 0.133% (inactive),inactive,inactive,inactive,–

Structure (SMILES),Potency [1],Potency [2],Potency [3],outcome [4],Potency [5],Potency [6],"activity change, positive = activation ([7]; at 92.4 µM (top of the series))",outcome [8],Potency [9],Potency [10],"activity change, positive = activation ([7]; at 42.5 µM (top of the series))"
Oc1ccc(Cl)cc1,inactive,inactive,inactive,inactive,inactive,–,–,inactive,inactive,inactive,–
C=CC(=O)OCCCCCC(C)C,inactive,inactive,–,inactive,inactive,–,–,inactive,inactive,inactive,–
COC(C)(C)CCCC(C)C/C=C/C(C)=C/C(=O)OC(C)C (configuration not stated),inactive,inactive,–,inactive,inactive,inactive,-14.1% (inactive),inactive,inactive,inactive,0.0177% (inactive)
CSc1nnc(C(C)(C)C)c(=O)n1N,inactive,inactive,inactive,inactive,inactive,–,–,inactive,inactive,inactive,–
CCSC(=O)N1CCCCCC1,inactive,inactive,–,inactive,–,inactive,-10.2% (inactive) and -0.0309% (inactive),inactive,inactive,inactive,–
COP(=S)(OC)SCN1C(=O)c2ccccc2C1=O,inactive,inactive,inactive,inactive,–,–,–,inactive,inactive,inactive,–
CCCCC(CC)C(=O)Cl (configuration not stated),inactive,inactive,–,inactive,inactive,–,–,inactive,inactive,inactive,–
Nc1ccc([As](=O)(O)O)cc1,inactive,inactive,inactive,inactive,inactive,–,–,inactive,inactive,inactive,–
C[C@H]1C(=O)O[C@@H]2CCN3CC=C(COC(=O)[C@](C)(O)[C@]1(C)O)[C@H]23,inactive,inactive,–,–,inactive,–,–,inactive,inactive,inactive,–
C=CCN=C=S,–,inactive,inactive,inactive,–,inactive,10.8% (inactive) and 0.847% (inactive),inactive,inactive,inactive,–
C=CC#N,–,inactive,inactive,inactive,–,inactive,0.57% (inactive) and 1.17% (inactive),inactive,inactive,inactive,–
Sc1ccccc1,–,inactive,inactive,inactive,–,–,–,inactive,inactive,inactive,–
O=C(O)c1cc(Oc2ccc(C(F)(F)F)cc2Cl)ccc1[N+](=O)[O-],–,inactive,inactive,inactive,inactive,inactive,-1% (inactive) and -14.6% (inactive) and -4.43% (inactive),inactive,inactive,inactive,9.01% (inactive)
Cc1cccc(N)c1C,–,inactive,inactive,inactive,–,–,–,inactive,inactive,inactive,–
O=[N+]([O-])c1ccc(Cl)cc1,inactive,inactive,–,inactive,–,–,–,inactive,inactive,inactive,–
C/C=C/c1ccc2c(c1)OCO2,inactive,inactive,–,inactive,–,–,–,inactive,inactive,inactive,–
CN(C)C(=O)Nc1cccc(C(F)(F)F)c1,–,inactive,inactive,inactive,inactive,–,–,inactive,inactive,inactive,–
O=P1(NCCCl)OCCCN1CCCl (configuration not stated),–,inactive,inactive,inactive,–,inactive,5.99% (inactive) and 1.11% (inactive),inactive,inactive,inactive,-0.35% (inactive)
CC(=O)/C=C/c1ccccc1,–,inactive,inactive,inactive,–,–,–,inactive,inactive,inactive,–
FC(F)(F)c1ccc(Cl)cc1,–,inactive,inactive,inactive,inactive,–,–,inactive,inactive,inactive,–
CN(C)NC(=O)CCC(=O)O,–,inactive,inactive,inactive,inactive,inactive,4.6% (inactive) and 12.8% (active),inactive,inactive,inactive,–

# Reference: PubChem BioAssay (Tox21)
